Compound activity deposited in PubChem BioAssay by National Center for Advancing Translational Sciences (NCATS).
FMDV inh: High Throughput Screening for Foot and Mouth Disease Virus Antivirals. FMDV antiviral cell-based qHTS. Potency, µM (titrated, usually from 57.9 µM), most hits filed as inhibitors. 1.2% of 410,000 active; calls by dose curve; tested in HEK293T cells; also: read-out not given here; nearly all actives have a fitted effect of over 45% in size
HCV inhibitor: qHTS Assay for Inhibitors of Hepatitis C Virus (HCV) | Huh7.5.1 HCVcc-Cre infection, luciferase reporter, 44 h | Potency, µM (highest dose often 41.8 µM), hits mostly inhibitors | 3.4% of 340,000 active | AID 651820, 2012
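Infectious HCV cell culture screen: compound-treated cells (1,000/well, pre-plated 4 h) are infected with HCVcc-Cre at roughly 0.5 moi and grown 44 h. Infection is quantified by luciferase signal after 15 min substrate incubation at room temperature.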
Vaccinia Venus: qHTS for Stage-Specific Inhibitors of Vaccinia Orthopoxvirus: Venus Reporter Primary qHTS | AID 720580, 2013 | 0.46% of 330,000 active | Potency, µM (highest dose often 36.5 µM), hits mostly inhibitors | Vaccinia virus Venus reporter expression, fluorescence; calls by dose curve; tested in A549 cells; also: nearly all actives have a fitted effect of over 30% in size
HCMV antiviral: qHTS Assay for inhibitors of the human cytomegalovirus (HCMV); HFF cells, HCMV-luciferase reporter, 72 h; active compounds read low; activity change, negative = inhibition, % at 57.5 µM; 4.5% of 410,000 active; AID 1259415, 2018; in the data active = activity change below about -60%; inconclusive = no clear call, values can overlap the other calls; inactive = above about -39%
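Steps: HFFs plated, 16 h 37C; compounds added; HCMV-luciferase added to MOI 1 PFU/cell; 72 h 37C; OneGlo reagent, 5 min room temperature; luminescence read, normalized to controls.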
FBPA Giardia inh: qHTS Assay for Inhibitors of Fructose-1,6-bisphosphate Aldolase from Giardia Lamblia. A8B2U2. purified Giardia FBPA. Potency, µM (top dose mostly 59.6 µM), actives largely listed as inhibitors. 0.71% of 290,000 active; also: nearly all actives have a fitted effect of over 55% in size
Target sequence (A8B2U2 whole entry, looked up): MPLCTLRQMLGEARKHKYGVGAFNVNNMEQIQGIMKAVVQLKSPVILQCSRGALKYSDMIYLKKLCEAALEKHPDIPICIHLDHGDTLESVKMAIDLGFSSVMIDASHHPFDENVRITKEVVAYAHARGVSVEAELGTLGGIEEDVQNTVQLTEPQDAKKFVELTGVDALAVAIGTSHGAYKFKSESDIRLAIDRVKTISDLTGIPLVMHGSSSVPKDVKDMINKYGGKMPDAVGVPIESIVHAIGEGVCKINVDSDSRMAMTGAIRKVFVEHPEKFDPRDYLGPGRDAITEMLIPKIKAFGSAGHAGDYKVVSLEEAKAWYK
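Giardia FBPA (40 nM reagent) was preincubated 10 min at RT with compound (up to 57.5 uM final), then substrate plus GAPDH/TPI/NAD/arsenate coupling system with diaphorase/resazurin was added; resorufin fluorescence (525/598 nm) was read after 20 min.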
VACV mCherry inh: qHTS for Stage-Specific Inhibitors of Vaccinia Orthopoxvirus: mCherry Reporter Primary qHTS; Vaccinia virus mCherry reporter infection, fluorescence; 0.63% of 310,000 active; AID 720579, 2013; Potency, µM (series often up to 36.5 µM), hits mostly inhibitors; calls by dose curve; tested in A549 cells; also: nearly all actives have a fitted effect of over 35% in size
Numbers stand for hits. Hits are enriched below; roughly 7.5% of the tested compounds scored in any of these assays. Unless noted, calls follow the shape of the dose curve; as a rule, active = well fitted curve in the direction sought with a large enough effect; inconclusive = small, poorly fitted or top-dose-only effect, or another doubt; inactive = no such curve, though single readings can be large; an effect the other way counts as inactive or inconclusive.

Results for Cc1cccc(C)c1-n1nnnc1C(C1CC1)N1C(=O)C(=O)c2ccccc21 (stereo not given) ?
HCMV antiviral: inactive

Results for Cc1ccc(Cc2c(-c3cccc(Br)c3)nc3cc(C)c(Br)c(C)n23)cc1 ?
FMDV inh: inactive; Vaccinia Venus: inactive; HCMV antiviral: inactive; VACV mCherry inh: inactive

What do the screens show for `COc1ccc(C(=O)CC(SCC(NC(C)=O)C(=O)O)c2ccc(Cl)cc2)cc1OC` (stereo not given)?
FMDV inh: inactive; HCV inhibitor: inconclusive; HCMV antiviral: inconclusive; FBPA Giardia inh: inactive

Results for CC1CCCC(C)N1C(=O)c1ccc(S(=O)(=O)NCc2ccco2)cc1 (stereo not given) ?
FMDV inh: inactive; HCV inhibitor: inactive; Vaccinia Venus: inactive; HCMV antiviral: -76.1; FBPA Giardia inh: inactive; VACV mCherry inh: inactive

How did Fc1ccccc1COc1ccc(Br)cc1CNCc1cccnc1 do in these assays?
FMDV inh: inconclusive; HCV inhibitor: inconclusive; Vaccinia Venus: inactive; HCMV antiviral: inactive; FBPA Giardia inh: inactive; VACV mCherry inh: inconclusive

Results for Cc1cc(C(=O)COc2cccnc2[N+](=O)[O-])c(C)n1-c1ccccc1 ?
FMDV inh: inactive; HCV inhibitor: inactive; Vaccinia Venus: inactive; HCMV antiviral: -99; FBPA Giardia inh: inactive; VACV mCherry inh: inactive

How did Cc1ccc(C#N)c(SCc2ccccc2F)n1 do in these assays?
FMDV inh: inactive; HCV inhibitor: inactive; Vaccinia Venus: inactive; HCMV antiviral: inconclusive; FBPA Giardia inh: inactive; VACV mCherry inh: inactive

How did Cc1cc(NC2=CC(=O)C(=O)c3ccccc32)no1 do in these assays?
FMDV inh: inconclusive; HCV inhibitor: inconclusive; Vaccinia Venus: inconclusive; HCMV antiviral: -102; VACV mCherry inh: inconclusive

Results for Cc1sc(NC(=O)COc2cccc(-n3cnnn3)c2)c(C#N)c1C ?
FMDV inh: inactive; HCV inhibitor: inactive; HCMV antiviral: -62; FBPA Giardia inh: inactive

How did Cc1ccc(N=N/C(=C\O)C(=O)c2ccc(Cl)cc2)cc1 do in these assays?
FMDV inh: inconclusive; HCV inhibitor: 10µM; Vaccinia Venus: inactive; HCMV antiviral: -87.1; FBPA Giardia inh: inactive; VACV mCherry inh: inactive

What do the screens show for `COCCOC(=O)c1[nH]c2c(c1C)C(=O)CC(c1ccc(N(C)C)cc1)C2` (stereo not given)?
FMDV inh: inactive; HCV inhibitor: 13µM; Vaccinia Venus: inactive; HCMV antiviral: inactive; FBPA Giardia inh: inactive

What do the screens show for `COc1cccc(Sc2ccccc2/C=N/NC(N)=O)c1`?
FMDV inh: inactive; HCV inhibitor: inconclusive; Vaccinia Venus: inactive; HCMV antiviral: inactive; FBPA Giardia inh: inactive; VACV mCherry inh: inactive

How did Cc1ccc(-c2nc(CSCC(=O)N3CCN(c4ccccn4)CC3)c(C)o2)cc1 do in these assays?
FMDV inh: inconclusive; HCV inhibitor: inconclusive; Vaccinia Venus: inconclusive; HCMV antiviral: inconclusive; FBPA Giardia inh: inactive; VACV mCherry inh: inconclusive

How did O=C(c1ccccc1)c1cn(Cc2ccc(F)cc2)c2ccccc2c1=O do in these assays?
FMDV inh: inactive; Vaccinia Venus: inactive; HCMV antiviral: inactive; VACV mCherry inh: inactive

Results for Cc1cccc(-n2c(C)cc(/C=N/NC(=O)c3ccc(CN4CCOCC4)cc3)c2C)c1 ?
FMDV inh: inconclusive; HCV inhibitor: 10µM; Vaccinia Venus: inactive; HCMV antiviral: inactive; FBPA Giardia inh: inactive; VACV mCherry inh: inactive

What do the screens show for `CCOC(=O)c1[nH]c2ccccc2c1CCCN1C(=O)c2ccccc2C1=O`?
FMDV inh: inconclusive; HCV inhibitor: inconclusive; HCMV antiviral: inactive; FBPA Giardia inh: inactive

Results for Cc1ccc(C(=O)NCC(c2ccco2)S(=O)(=O)c2ccccc2)cc1C (stereo not given) ?
FMDV inh: inactive; Vaccinia Venus: inactive; HCMV antiviral: inactive; VACV mCherry inh: inactive

How did O=C(CN1CCOCC1)Nc1nc(-c2ccc3c(c2)CCN3S(=O)(=O)c2ccccc2)cs1 do in these assays?
FMDV inh: 22.4µM; HCV inhibitor: 3.55µM; Vaccinia Venus: inactive; HCMV antiviral: -88.4; FBPA Giardia inh: inactive; VACV mCherry inh: inconclusive

Results for Cc1ccc(O)c(N)c1 ?
FMDV inh: inactive; HCV inhibitor: inactive; Vaccinia Venus: inactive; VACV mCherry inh: inactive

Results for CC(C)(C)c1cc(-c2csc(Nc3ccccc3)[n+]2Cc2ccc(C(=O)O)cc2)cc(C(C)(C)C)c1O ?
FMDV inh: 31.6µM; HCV inhibitor: inactive; Vaccinia Venus: inactive; FBPA Giardia inh: inactive; VACV mCherry inh: inconclusive

How did COc1ccc(S(=O)(=O)N2CCCCC2)cc1NC(=O)CN(C)C1CCCCC1 do in these assays?
FMDV inh: inactive; HCV inhibitor: 11µM; Vaccinia Venus: inactive; HCMV antiviral: inactive; FBPA Giardia inh: inactive; VACV mCherry inh: inactive

Results for Cc1cccc(C(=O)N2CCc3cc(-c4csc(NC(=O)CN5CCCC5)n4)ccc32)c1 ?
FMDV inh: inconclusive; HCV inhibitor: inconclusive; Vaccinia Venus: inactive; HCMV antiviral: inactive; FBPA Giardia inh: inactive; VACV mCherry inh: inactive

How did CCCC(=O)Nc1ccc(Sc2ccc([N+](=O)[O-])cc2)cc1 do in these assays?
FMDV inh: inconclusive; HCV inhibitor: inconclusive; Vaccinia Venus: inactive; HCMV antiviral: -75; FBPA Giardia inh: inactive

Results for COc1ccc(N2CCN(C(=O)CN3CCN(C(c4ccccc4)c4ccccc4)CC3)CC2)cc1 ?
FMDV inh: inactive; HCV inhibitor: inconclusive; Vaccinia Venus: inactive; HCMV antiviral: inactive; FBPA Giardia inh: inactive; VACV mCherry inh: inactive

How did COc1ccc(Cn2cnc3c(N)c(C)c(C)cc32)cc1 do in these assays?
FMDV inh: inactive; HCV inhibitor: inactive; Vaccinia Venus: inactive; HCMV antiviral: inconclusive; FBPA Giardia inh: inactive; VACV mCherry inh: inactive

What do the screens show for `COC(=O)C1C(O)CC[C@@H]2CN3CCc4c([nH]c5ccccc45)C3C[C@@H]12` (stereo not given in full)?
FMDV inh: inactive; Vaccinia Venus: inactive; FBPA Giardia inh: inactive; VACV mCherry inh: inactive

Results for Cc1ccc2nc(-c3cccc(Br)c3)c(Cc3ccccc3)n2c1 ?
FMDV inh: inactive; Vaccinia Venus: inactive; HCMV antiviral: inactive; VACV mCherry inh: inactive

What do the screens show for `CC(=O)N1CCc2cc(S(=O)(=O)CCC(=O)NCc3ccc(F)cc3)ccc21`?
FMDV inh: inactive; HCV inhibitor: inactive; HCMV antiviral: -61

What do the screens show for `CCOC(=O)c1ccoc1CN1CCN(S(=O)(=O)c2ccc(C)c(C)c2)CC1`?
FMDV inh: inactive; HCV inhibitor: inconclusive; Vaccinia Venus: inactive; HCMV antiviral: -62.8; VACV mCherry inh: inactive

What do the screens show for `CCCS(=O)(=O)c1c(S(=O)(=O)CCC)c2c(N)cccn2c1C(=O)c1ccc(OC)cc1`?
FMDV inh: inactive; HCV inhibitor: 25.1µM; Vaccinia Venus: inactive; HCMV antiviral: inconclusive; FBPA Giardia inh: inconclusive; VACV mCherry inh: inactive
